From PubChem BioAssay (Tox21) come the findings set out here.

Assay [1] has as its target Luciferin 4-monooxygenase (Photinus pyralis) (UniProt P08659). The experiment in a line: qHTS assay to identify small molecule inhibitors of firefly luciferase (AID 1224835). Note: nearly all actives have a fitted effect of over 25% in size. Note: potency is the fitted concentration of half-maximal effect. The procedure, abridged:
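Inhibition of purified Photinus luciferase is measured by luminescence. Substrate levels (D-luciferin, ATP) sit at their KM values. Each compound is tested in a concentration series.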
In general terms: qHTS replaces the single test concentration by a dilution series.

Assay [2] in a line: qHTS assay to identify small molecule agonists of the constitutive androstane receptor (CAR) signaling pathway - cell viability counter screen (AID 1224836). Note: series mostly up to about 92 µM; nearly all actives have a fitted effect of over 45% in size. The procedure, abridged: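 Counter screen multiplexed with the CAR reporter readout: HepG2 cells co-transfected with hCAR and the CYP2B6-2.2kb construct receive a 15-concentration compound series and 0.75 uM PK11195 (final), then CellTiter-Fluor fluorescence is read after 23 h.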

Assay [3] in a line: qHTS assay to identify small molecule antagonists of the constitutive androstane receptor (CAR) signaling pathway - cell viability counter screen (AID 1224837). Note: series mostly up to about 92 µM; nearly all actives have a fitted effect of over 45% in size. The procedure, abridged: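 HepG2 cells stably expressing hCAR and a CYP2B6-2.2kb reporter were plated and pre-incubated 4 hr at 37 C/5% CO2, then given compounds at 15 concentrations plus 50 nM CITCO (final). After 23 hr, viability was read by CellTiter-Fluor fluorescence.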

Assay [4] concerns the target Nuclear receptor subfamily 1 group I member 3 (Homo sapiens) (UniProt Q14994). The experiment in a line: qHTS assay to identify small molecule antagonists of the constitutive androstane receptor (CAR) signaling pathway (AID 1224838). Note: nearly all actives have a fitted effect of over 40% in size. The procedure, abridged: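 HepG2 cells stably co-transfected with hCAR and a CYP2B6-2.2kb luciferase reporter were seeded 4 h before compound addition at 15 concentrations. Cells were stimulated with 50 nM CITCO (final) for 24 h at 37 C; luciferase luminescence was then read.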

Assay [5] shares this target. Briefly: qHTS assay to identify small molecule agonists of the constitutive androstane receptor (CAR) signaling pathway (AID 1224839). For activation: series mostly up to about 92 µM. Note: nearly all actives have a fitted effect of over 15% in size. Note: potency is the fitted concentration of half-maximal effect. The procedure, abridged:
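A 15-concentration quantitative screen uses HepG2 cells co-transfected stably with human CAR and CYP2B6-2.2kb reporter. Treatment lasts 24 h with 0.75 uM PK11195 final present; ONE-Glo luminescence is the signal.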

Assay [6] in a line: qHTS assay to identify small molecule antagonists of the estrogen related receptor signaling pathway with the pleiotropic PPARgamma coactivator (PGC) from Tox21 10K library - cell viability counter screen (AID 1224840; active = well fitted cell-killing curve with a large enough effect in the repeat runs, not every such curve was filed as active; note: nearly all actives have a fitted effect of over 40% in size). The procedure, abridged:
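PGC/ERR cells were seeded at 2,000 cells/well and left 6 hours at 37 C/5% CO2 before pin-tool addition of compounds in DMSO. After 17.5 hours at 37 C, CellTiter-Fluor was added and fluorescence read 30 minutes later.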

Assay [7] concerns the target Thyrotropin receptor (Homo sapiens) (UniProt P16473). The experiment in a line: qHTS assay to identify small molecule agonists of the thyroid stimulating hormone receptor (TSHR) signaling pathway (AID 1224843; calls by dose curve; note: nearly all actives have a fitted effect of over 45% in size). The procedure, abridged: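 Screening of the Tox21 10K collection used HEK293 cells engineered with TSHR at 800 cells per well. After a 30-min room-temperature compound exposure, HTRF cAMP reagents were added and fluorescence recorded 1 h later.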

Assay [8] can be described thus: qHTS assay to identify small molecule agonists of the hypoxia (HIF-1) signaling pathway - cell viability counter screen (AID 1224844; calls by dose curve; note: nearly all actives have a fitted effect of over 50% in size). The procedure, abridged:
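HRE-bla ME-180 cells in medium with 0.5% dialyzed FBS were preincubated 5 hrs at 37C, exposed to compounds for 17 hrs, then viability was read as CellTiter-Glo luminescence after 30 min at room temperature, in the reporter wells.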

The nature of assay [9]: qHTS assay to identify small molecule agonists of H2AX (AID 1224845; active = well fitted activation curve with a large enough effect in the signal ratio in the repeat runs, not every such curve was filed as active; the % refers to the signal ratio). The procedure, abridged:
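Phospho-H2AX Ser139 measured by HTRF (ex 320 nm; em 665 and 620 nm) after 24 hr antibody incubation. Compounds, 15 concentrations, 0.76% DMSO, were applied to CHO-K1 cells for 3hr at 37C before lysis.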

The nature of assay [10]: qHTS assay to identify small molecule agonists of the hypoxia (HIF-1) signaling pathway (AID 1224846; active = well fitted activation curve with a large enough effect in the signal ratio in the repeat runs, not every such curve was filed as active; the % refers to the signal ratio). The procedure, abridged: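 HRE-bla ME-180 cells (beta-lactamase reporter under hypoxia response element) were plated at 2,000 cells/well in medium with 0.5% dialyzed FBS, rested 5 hrs, then given compounds in DMSO for 17 hrs at 37C, 5% CO2. Reporter induction was read with CCF4-AM FRET substrate.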

Assay [11] is described as follows: qHTS assay to identify small molecule agonists of H2AX - cell viability counter screen (AID 1224847; calls by dose curve; note: top concentration of the series differs between compounds; nearly all actives have a fitted effect of over 30% in size). The procedure, abridged:
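We seed wild-type CHO-K1 cells overnight, treat them for 3 hr at 37C with compounds in 15-concentration series, and quantify remaining viability by CellTiter-Glo luminescence.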

Assay [12] is described as follows: qHTS RealTime-Glo MT Cell Viability Assay in HepG2 cells - 24 hour (AID 1224867). Note: nearly all actives have a fitted effect of over 50% in size. The procedure, abridged:
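qHTS, HepG2, 600 cells/well, RealTime-Glo (NanoLuc + prosubstrate) added with cells; 5 h preincubation; DMSO compound addition; 37 C; luminescence at 0/8/16/24/32/40 h.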

A short description of assay [13]: qHTS RealTime-Glo MT Cell Viability Assay in HEK293 cells - 32 hour (AID 1224868). Note: top concentration of the series differs between compounds; nearly all actives have a fitted effect of over 50% in size. The procedure, abridged: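 Assay medium contained NanoLuc luciferase plus cell-permeant prosubstrate, added with HEK293 cells at 600 cells/well. After 5 h at 37 C/5% CO2 compounds were added; plates stayed at 37 C for 40 h with serial luminescence reads.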
Assay [14] is described as follows: A CellTox Green Cytotoxicity Assay to monitor cytotoxicity in HEK293 cells - 0 hour (AID 1224869). Note: nearly all actives have a fitted effect of over 50% in size. The procedure, abridged: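 HEK293 cells premixed with CellTox Green dye were seeded at 600 cells/well and left 5 h at 37 C/5% CO2 before pin transfer of 23 nL compound in DMSO. Fluorescence from dye bound to dead-cell DNA was read during 40 h treatment.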
Assay [15] is described as follows: qHTS RealTime-Glo MT Cell Viability Assay in HepG2 cells - 40 hour (AID 1224870). Note: nearly all actives have a fitted effect of over 50% in size. Note: potency is the fitted concentration of half-maximal effect. The procedure, abridged:
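Real-time viability: cells seeded at 600 per well together with NanoLuc and cell-permeant prosubstrate, compounds added after 5 h incubation. Luminescence tracked at 0, 8, 16, 24, 32 and 40 h of exposure.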

Assay [16] in a line: qHTS assay to identify small molecule antagonists of the estrogen related receptor signaling pathway with the pleiotropic PPARgamma coactivator (PGC) from Tox21 10K library (AID 1224841; call rule not given here). The procedure, abridged: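 PGC/ERR reporter cells were seeded at 2,000 cells/well and held 6 hours at 37 C/5% CO2 before pin-tool addition of compounds in DMSO. After 18 hours at 37 C, One-Glo was added and luminescence read after 30 minutes at room temperature.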

The nature of assay [17]: qHTS assay to identify small molecule agonists of the estrogen related receptor signaling pathway with the pleiotropic PPARgamma coactivator (PGC) from Tox21 10K library (AID 1224842). Note: nearly all actives have a fitted effect of over 15% in size. The procedure, abridged:
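Luminescence from One-Glo (30 min, room temperature) measured after PGC/ERR cells had 18 h at 37 C with pinned compound (23 nL in DMSO). Cells had been seeded at 2,000 per well and pre-incubated 6 h.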

Assay [18] can be described thus: qHTS assay to identify small molecule antagonists of the estrogen related receptor (ERR) signaling pathway from Tox21 library (AID 1224848). Note: nearly all actives have a fitted effect of over 50% in size. The procedure, abridged: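 Antagonist-mode screen of the Tox21 10K library in an NTP-provided ERR reporter cell line; 18 h compound exposure at 37 C, luminescence measured with ONE-Glo.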
A short description of assay [19]: qHTS assay to identify small molecule agonists of the estrogen related receptor (ERR) signaling pathway from Tox21 library (AID 1224849; calls by dose curve; note: nearly all actives have a fitted effect of over 15% in size). The procedure, abridged: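 ERR reporter cell line (NTP) seeded, rested 6 h at 37 C/5% CO2, then pinned with Tox21 compounds in DMSO. After 18 h at 37 C, ONE-Glo luciferase luminescence was read following 30 min at room temperature.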

Values without a mark were called inactive. Inconclusive results are not listed. Activity calls are given as the source filed them. Unless noted, calls come from the whole dose curve; as a rule, active = well fitted curve in the direction sought with a large enough effect in the repeat runs; inconclusive = weak or mixed curves; inactive = no such curve, though single readings can be large; an effect the other way counts as inactive or inconclusive.

Chain of Luciferin 4-monooxygenase (Photinus pyralis) (P08659 whole entry, looked up): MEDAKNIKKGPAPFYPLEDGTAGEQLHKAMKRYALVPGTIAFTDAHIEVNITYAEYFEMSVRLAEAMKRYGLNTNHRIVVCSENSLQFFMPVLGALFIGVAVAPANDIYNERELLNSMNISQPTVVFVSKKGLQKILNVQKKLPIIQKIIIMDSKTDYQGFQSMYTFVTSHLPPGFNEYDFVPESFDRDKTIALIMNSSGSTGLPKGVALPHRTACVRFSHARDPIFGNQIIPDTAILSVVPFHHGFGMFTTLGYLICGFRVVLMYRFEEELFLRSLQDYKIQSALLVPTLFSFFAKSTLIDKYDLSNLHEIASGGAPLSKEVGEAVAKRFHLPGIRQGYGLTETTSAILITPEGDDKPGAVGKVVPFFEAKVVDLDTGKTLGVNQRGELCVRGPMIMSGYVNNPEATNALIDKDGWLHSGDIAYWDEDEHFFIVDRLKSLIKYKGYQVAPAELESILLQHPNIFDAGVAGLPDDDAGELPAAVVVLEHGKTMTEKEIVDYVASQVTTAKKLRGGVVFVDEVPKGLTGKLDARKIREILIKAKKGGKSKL
Chain of Nuclear receptor subfamily 1 group I member 3 (Homo sapiens) (Q14994 whole entry, looked up): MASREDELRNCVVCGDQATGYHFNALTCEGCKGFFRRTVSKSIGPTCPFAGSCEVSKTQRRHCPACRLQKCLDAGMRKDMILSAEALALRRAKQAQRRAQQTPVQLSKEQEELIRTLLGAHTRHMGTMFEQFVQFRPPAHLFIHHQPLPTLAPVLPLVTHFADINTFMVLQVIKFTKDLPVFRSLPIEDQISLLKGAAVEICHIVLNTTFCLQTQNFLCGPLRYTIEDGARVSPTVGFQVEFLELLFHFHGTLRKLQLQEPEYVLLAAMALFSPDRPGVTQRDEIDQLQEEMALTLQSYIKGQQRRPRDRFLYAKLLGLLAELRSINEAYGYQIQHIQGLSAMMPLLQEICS
Chain of Thyrotropin receptor (Homo sapiens) (P16473 whole entry, looked up): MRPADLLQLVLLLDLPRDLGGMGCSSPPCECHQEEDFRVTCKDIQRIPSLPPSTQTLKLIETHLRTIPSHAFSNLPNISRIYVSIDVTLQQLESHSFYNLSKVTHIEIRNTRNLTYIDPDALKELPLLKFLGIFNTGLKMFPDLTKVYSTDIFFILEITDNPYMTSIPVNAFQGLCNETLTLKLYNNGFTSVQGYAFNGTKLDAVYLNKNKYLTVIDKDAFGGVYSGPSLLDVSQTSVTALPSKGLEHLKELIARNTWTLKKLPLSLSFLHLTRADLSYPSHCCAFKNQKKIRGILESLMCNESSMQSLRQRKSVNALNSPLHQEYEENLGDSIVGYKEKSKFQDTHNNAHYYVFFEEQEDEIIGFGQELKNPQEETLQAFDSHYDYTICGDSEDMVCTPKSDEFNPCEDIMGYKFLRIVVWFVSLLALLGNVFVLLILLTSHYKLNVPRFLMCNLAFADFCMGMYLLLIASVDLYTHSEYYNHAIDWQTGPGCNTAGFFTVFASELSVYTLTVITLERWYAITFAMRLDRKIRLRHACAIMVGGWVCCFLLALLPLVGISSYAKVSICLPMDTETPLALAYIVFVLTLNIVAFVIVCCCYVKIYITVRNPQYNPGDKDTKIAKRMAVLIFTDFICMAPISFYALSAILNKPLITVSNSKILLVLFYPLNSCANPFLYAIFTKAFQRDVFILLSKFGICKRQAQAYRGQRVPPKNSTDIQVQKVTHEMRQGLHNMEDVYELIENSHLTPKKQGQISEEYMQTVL

As for `NC(=O)N1c2ccccc2CC(=O)c2ccccc21`, the Potency result in assay [1], in assay [4], in [5], in assay [7], in [8] and in assay [9] was “inactive” throughout. The Potency result in assay [13] and in assay [15] was “inactive” in each case. The outcome in assay [2], in assay [3], in assay [6], in assay [10], in assay [11] and in assay [12] was inactive. Further, in assay [14], the call was inactive.
Take `O=C1c2ccccc2C(=O)c2cc(O)ccc21`: the Potency in assay [1] was 28.3 µM (active); in assay [5], 54.5 µM (active). Further, the compound was classed as inactive in assay [2], in assay [3], in assay [6], in assay [10], in assay [11] and in assay [12]. Moreover, the compound was called inactive in assay [14]. Moreover, the Potency entry in assay [4], in assay [7], in assay [8] and in assay [15] was “inactive” each time.
As to `FB(F)F`, the Potency result in [1], in [17], in assay [8], in assay [18], in [13] and in [15] was “inactive” each time. The compound was called inactive in assay [2], in assay [3], in assay [6], in assay [10], in assay [11] and in assay [19]. Besides, the compound was called inactive in assay [12] and in assay [14]. Moreover, the Potency in assay [16] was 45.4 µM (active).
Turning to `CC(C)C1CCC(O)CC1` (configuration not stated), the Potency result in assay [1], in assay [4], in assay [5], in [7], in [9] and in assay [13] was “inactive” throughout. For the same compound, in assay [15], the Potency result is “inactive”. Further, the result in [2], in [3], in assay [6], in [10], in assay [11] and in assay [12] was inactive. Further, the result in assay [14] was inactive.
In the case of `CCCC[N+](C)(CCCC)CCCC`, the Potency result in [1], in [4], in [5], in [7], in assay [8] and in assay [9] was “inactive” in each case. Also, the Potency result in assay [13] and in [15] was “inactive” in each case. The compound was classed as inactive in assay [2], in [3], in assay [6], in assay [10], in [12] and in assay [14].
On to `CNCCO`, for which the Potency entry in [1], in assay [7], in assay [9], in assay [13] and in assay [15] was “inactive” each time. In addition, the compound was called inactive in [2], in assay [6], in assay [10], in assay [12] and in assay [14].
On to `CCCn1cc[n+](C)c1C`, for which the Potency result in assay [1], in assay [8], in [9] and in [13] was “inactive” each time. The result in assay [2], in [6], in assay [10], in assay [11] and in [14] was inactive. The Potency in [15] was 45 µM (active).
Regarding `O=C(c1ccccc1O)c1ccccc1O`, the compound was called inactive in assay [2], in assay [3], in assay [6], in [10], in [11] and in [12]. Further, the result in assay [14] was inactive. In addition, the Potency result in [4], in assay [5], in assay [7], in assay [8] and in [15] was “inactive” each time.
With `C=C(C)C(=O)OCC1CCCO1` (configuration not stated), the Potency result in [1], in assay [4], in assay [5], in [8], in [9] and in assay [13] was “inactive” in each case. Also, the Potency entry in assay [15] is “inactive”. Further, the outcome in assay [2], in assay [3], in [6], in assay [10], in assay [11] and in assay [12] was inactive. In assay [14], the call was inactive.
Consider `CCCCc1ccc2c(n1)[C@@H](c1ccc(OC)cc1C[C@H](C)C(=O)O)[C@H](C(=O)O)[C@H]2c1ccc2c(c1)OCO2`, for which the Potency result in assay [1], in assay [4], in assay [5], in assay [7], in [8] and in assay [9] was “inactive” each time. Further, the Potency result in assay [13] and in [15] was “inactive” throughout. Further, the compound was classed as inactive in [2], in assay [3], in assay [6], in [10], in [11] and in [12]. Besides, in [14], the compound was called inactive.
